# OTUD3 inh: inhibitors of human OTUD3 deubiquitinase. inhibition, % at 25 µM. 47,000 compounds, 0.7% hits. purified OTUD3, Ub-rhodamine fluorescence, 2 h. AID 1645858
# UCHL1 inh: human UCHL1 deubiquitinase inhibition. P09936. 47,000 compounds, 0.2% hits. inhibition, % at 20 µM. AID 1645859. purified UCHL1, Ub-rhodamine cleavage fluorescence
# USP7 inh: blocks human USP7 ubiquitin-rhodamine cleavage; purified USP7, Ub-rhodamine cleavage fluorescence; inhibition, % at 20 µM; 47,000 compounds, 0.3% hits
# Target sequence (Q93009 whole entry, looked up): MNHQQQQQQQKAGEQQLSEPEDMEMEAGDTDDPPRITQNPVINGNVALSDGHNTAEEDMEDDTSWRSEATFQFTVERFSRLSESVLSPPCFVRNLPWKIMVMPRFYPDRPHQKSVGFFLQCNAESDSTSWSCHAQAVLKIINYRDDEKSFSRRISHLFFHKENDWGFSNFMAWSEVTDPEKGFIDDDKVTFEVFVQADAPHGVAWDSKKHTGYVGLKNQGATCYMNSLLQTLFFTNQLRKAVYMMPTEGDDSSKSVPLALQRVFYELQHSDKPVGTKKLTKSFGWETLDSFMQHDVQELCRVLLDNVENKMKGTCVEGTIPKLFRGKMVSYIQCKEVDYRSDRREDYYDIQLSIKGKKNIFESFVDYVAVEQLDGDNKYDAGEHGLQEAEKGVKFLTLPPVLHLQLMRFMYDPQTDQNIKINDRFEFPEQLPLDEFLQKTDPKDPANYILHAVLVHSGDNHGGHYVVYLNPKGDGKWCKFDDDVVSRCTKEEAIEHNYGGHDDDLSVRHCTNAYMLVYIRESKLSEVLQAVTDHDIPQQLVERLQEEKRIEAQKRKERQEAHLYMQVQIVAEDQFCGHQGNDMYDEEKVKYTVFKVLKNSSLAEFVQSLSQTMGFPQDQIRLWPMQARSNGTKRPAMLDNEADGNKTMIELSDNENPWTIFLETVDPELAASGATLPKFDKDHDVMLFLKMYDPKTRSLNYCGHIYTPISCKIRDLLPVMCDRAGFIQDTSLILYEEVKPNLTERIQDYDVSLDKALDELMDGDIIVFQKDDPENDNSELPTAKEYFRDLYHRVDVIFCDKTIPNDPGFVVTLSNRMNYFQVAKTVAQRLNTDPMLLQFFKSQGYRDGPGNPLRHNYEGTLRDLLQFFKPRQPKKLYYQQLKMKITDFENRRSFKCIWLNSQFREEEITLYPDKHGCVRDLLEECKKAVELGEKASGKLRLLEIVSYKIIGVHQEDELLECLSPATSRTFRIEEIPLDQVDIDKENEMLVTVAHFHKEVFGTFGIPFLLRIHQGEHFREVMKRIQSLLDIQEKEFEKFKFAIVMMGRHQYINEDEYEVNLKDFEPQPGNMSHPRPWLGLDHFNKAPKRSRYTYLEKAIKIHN
# An asterisk follows results filed as active. The list is not random: actives were taken first. Their share in the collection is about 1.1%. Cut-off read from the data, not from the text of the source: active = inhibition above about 30%; inactive = the rest.
SMILES,OTUD3 inh,UCHL1 inh,USP7 inh
Cc1ccc2nnc(-c3ccccc3)c(C(=O)N3CCN(c4ccccn4)CC3)c2c1,0.5,1.8,-6.8
Cc1ccc(NC(=O)Cc2nnc3cc(-c4nc(C)no4)ccn23)cc1,30.1*,5.9,38.7*
O=C(c1cnc2[nH][nH]c(=O)c2c1)c1cc(Cl)cc(Cl)c1O,71.2*,61.9*,78.9*
NC(=O)c1nc(C2CCCCC2)nc2c1[nH]c(=O)n2-c1ccc2c(c1)OCO2,6.2,3.2,8.7
Cc1cccc(NC(=O)C2(C)Oc3cccnc3N(C(C)C)C2=O)c1 (configuration not stated),3.7,-0.3,1.4
Cc1noc(C)c1-c1ccc(S(=O)(=O)NC2CCCCC2)cc1,2.0,2.2,-88.7
Cc1noc(C)c1CNC(=O)c1ccc2nc[nH]c2c1,-5.7,-3.4,-1.0
Cc1ccc(N2CC(c3nc4ccccc4n3CCCCOc3ccccc3)CC2=O)cc1 (configuration not stated),25.6,7.5,12.9
CCC(=O)N1c2ccccc2NC2=C(C(=O)CC(c3ccc(OC)cc3)C2)C1c1ccc(C(F)(F)F)cc1 (configuration not stated),-8.2,-1.8,-5.2
CCOC(=O)N1CCN(c2ncc3c(=O)n(Cc4ccccc4F)c(=O)[nH]c3n2)CC1,0.6,0.4,0.5
Cc1ccc(N(CC(=O)Nc2cccc(C(=O)O)c2)S(=O)(=O)c2c(C)nn(C)c2C)cc1,11.4,-1.3,-1.7
CCc1ccc(NC(=O)Cc2nnc3cc(-c4nc(C)no4)ccn23)cc1,15.0,0.5,44.4*
Cc1cccc(-c2c(NC(=O)c3ccc(Cl)cc3Cl)n(C)c3ccccc3c2=O)c1,10.3,1.9,4.6
COc1ccc(-c2nn(-c3ccccc3)cc2/C=C/C(=O)Nc2ccc(C(C)=O)cc2)cc1OC,46.8*,3.3,3.2
Cc1sc2c(=O)n(C(C)C)cnc2c1C(=O)NCc1ccccc1,-17.1,-0.9,-3.9
CC(=O)c1cc2c(=O)c3c(C(=O)O)c(O)c(O)cc3oc2c(C(C)=O)c1-c1coc2cc(O)c(O)c(C(=O)O)c2c1=O,59.5*,1.3,-138.9
CCOc1ccc(-c2cc3nc(C4CCN(C(=O)OC(C)(C)C)CC4)c(C(=O)Nc4cc(F)ccc4F)cn3n2)cc1,31.0*,-5.8,8.6
O=C(COC(=O)c1ccc(F)cc1)Nc1ccc2[nH]c(=O)[nH]c2c1,9.7,5.2,11.7
Cc1ccc(-n2nc(C(=O)Nc3ccc(C)cn3)c3ncn(C)c(=O)c32)cc1,35.8*,13.8,30.0
O=C(Nc1ccccc1F)c1cc(-c2cccnc2)n[nH]1,13.0,0.5,5.0
COc1ccc(CN2CCC([C@@H]3C[C@H](C(F)(F)F)n4ncnc4N3)CC2)cc1,13.7,0.0,0.3
CCOC(=O)C1CCN(Cc2cc(=O)oc3cc(O)c(O)cc23)CC1,84.5*,75.8*,52.4*
CC(=O)NC(Cc1ccccc1F)C(=O)NC1CCN(C(=O)C2CCCCC2)CC1 (configuration not stated),2.0,2.8,3.1
CCOC(=O)N1CCC(NC(=O)c2cn(-c3ccc(F)cc3)nn2)CC1,-58.6,-1.1,-0.7
Cc1cccc(NC(=O)Nc2ccc(C)n(CC(=O)Nc3ccccc3)c2=O)c1,-16.3,-2.5,4.2
SMILES,OTUD3 inh,UCHL1 inh,USP7 inh
Cc1c(C(=O)NC(C)C)cnn1-c1cc(-c2nc(C3CC3)no2)ccn1,8.4,0.1,4.8
CC1CCN(c2cc3c(cc2F)c(=O)c(-c2nc(-c4ccccn4)no2)cn3C)CC1,7.1,7.4,8.1
COc1ccc(C(=O)COC(=O)c2ccccc2NS(=O)(=O)c2ccc(O)c([N+](=O)[O-])c2)cc1,36.1*,5.4,24.3
CC(=O)c1cc(-c2ccccc2)n(CC(=O)Nc2ccc(C)cn2)c1C,-3.2,-0.1,-5.7
CNC(=O)N1CCC2(CC1)c1ncc(-c3ccccc3)n1CCN2C,3.0,-0.9,1.3
Cc1cc(-c2nnc(SCC(=O)Nc3cccc(Cl)c3C)n2N)n[nH]1,1.5,-2.4,-9.3
CCOc1ccccc1C1CC(=O)Nc2ccc3ccccc3c21 (configuration not stated),5.3,89.0*,8.0
CCc1cc(=O)n(CC(=O)Nc2cc(C)ccc2OC)c(N2CCOCC2)n1,36.7*,3.4,2.7
O=C(COC(=O)c1cc(Cl)c2c(c1)OCO2)Nc1ccc2[nH]c(=O)[nH]c2c1,30.7*,2.3,-34.7
COc1ccc(Cl)cc1NC(=O)Cn1c(=O)cc(C)c2c(C)nn(-c3ccccc3)c21,13.1,0.3,3.3
O=C(c1cc2ccccc2o1)N1CC=C(c2ccccc2)CC1,31.9*,5.6,-20.4
CCCc1ccc(S(=O)(=O)Nc2ccccc2F)cc1,15.8,3.5,4.4
Cc1cc(-c2cnc(NCCN3CCC(C)CC3)nc2-c2ccco2)on1,-10.3,0.8,1.6
O=S(=O)(c1ccccc1)N1CCC2(CC1)NCCN=C2NCc1cc(F)cc(F)c1,16.0,1.3,7.0
CC(C)(C)c1nc(CN2CCOC(Cn3cncn3)C2)cs1 (configuration not stated),-10.1,-1.4,-2.2
CCOC(=O)C1CCN(C(c2cccc(F)c2)c2sc3ncnn3c2O)CC1 (configuration not stated),5.2,-1.6,0.8
O=C(NCCc1ccccc1F)[C@@H]1Cc2c([nH]c3ccccc23)C2c3ccccc3C(=O)N21 (some centres not stated),-8.0,0.1,-3.2
CC1O[C@@H](c2ccc3c(c2O)C(=O)C2=C(C3=O)[C@@]3(O)C(=O)C(O)[C@](C)(O)C[C@@]3(O)C=C2)CC[C@@H]1OC(=O)/C=C/C=C/C=C/[C@@H]1O[C@@](C)(C(=O)O)O[C@H]1C (some centres not stated),46.3*,37.6*,-18.0
CN(C(=O)CCCc1c[nH]c2ccccc12)C(c1ccccc1)c1ccccc1,-0.2,5.0,8.9
COc1ccc(-c2csc(-c3cc4c([nH]c3=O)CC(c3ccco3)CC4=O)n2)cc1 (configuration not stated),2.9,-35.8,-34.0
O=c1ccc(-c2cc3ccccc3o2)cn1Cc1ccccc1-c1ccccc1,46.5*,38.2*,5.0
CCN1CCCC1CN(Cc1cc2cccc(C)c2[nH]c1=O)C(=O)Nc1ccc(Cl)cc1 (configuration not stated),-42.4,-0.2,-15.7
Cc1ccc(NC(=O)Nc2ccc(C)n(CC(=O)Nc3cc(C)ccc3C)c2=O)cc1,45.8*,0.0,17.2
O=C(Cc1ccc(-n2c(=O)c3ccccc3n(CC(=O)Nc3ccc(Cl)cc3Cl)c2=O)cc1)NCc1ccco1,2.8,1.7,13.9
COc1ccc(C2CC(=O)Nc3ccc4ccccc4c32)c(OC)c1OC (configuration not stated),11.4,1.8,0.2
N#Cc1cccc(C(=O)N2C[C@H](OCc3cccnc3)[C@H]3COC[C@H]32)c1,-3.3,-2.2,-8.5
Cc1cccc(NC(=O)CN2C(=O)CC(c3ccccc3)=Nc3ccccc32)c1C,9.3,-1.1,3.2
COc1c2n(c3ccccc13)[C@@]1(O)C(=O)N(C)C(=O)[C@@]1(O)c1c-2n(C)c2ccc(Cl)cc12,50.2*,9.2,16.6

# Source: PubChem BioAssay
